# Measured values from the supplement of paper PMC12669032.
# Unmarked numbers belong to inactive results.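 The calls were made as follows: active = AUC reduced over 20% with Padj below 0.05 in at least 2 of 3 replicates; inactive = otherwise.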
# Assays:
# Experiment in all cases: growth AUC relative to DMSO control (median of replicates) (fraction); higher = more growth (less inhibition), active = hit call of the paper
# Conditions in all cases: 20 µM; 24 h
# Coprococcus comes = tested on: Coprococcus comes
# Method in brief: (§1)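 Starting at OD600 0.05, gut bacterial monocultures in mGAM were grown anaerobically at 37 °C with 20 µM compound (1% DMSO) under pierced gas-permeable seals. OD600 was read every hour for 24 h, and the lowest OD of each curve was set to 0. Area under the growth curve was normalised to the plate median of solvent-only wells, or to row and column medians on the industrial chemical plate, and the median of three biological replicates grown on separate days is given.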
# Escherichia coli ED1a = tested on: Escherichia coli ED1a
# Method in brief: as §1
# Escherichia coli IAI1 = tested on: Escherichia coli IAI1
# Method in brief: as §1
# Eubacterium rectale = tested on: Eubacterium rectale
# Method in brief: as §1
# [1] = tested on: Fusobacterium nucleatum subsp. animalis
# Method in brief: as §1
# Lactobacillus gasseri = tested on: Lactobacillus gasseri
# Method in brief: as §1
# Lactobacillus paracasei = tested on: Lactobacillus paracasei
# Method in brief: as §1
# Odoribacter splanchnicus = tested on: Odoribacter splanchnicus
# Method in brief: as §1
# [2] = tested on: Parabacteroides distasonis
# Method in brief: as §1
# Parabacteroides merdae = tested on: Parabacteroides merdae
# Method in brief: as §1
# Roseburia intestinalis = tested on: Roseburia intestinalis
# Method in brief: as §1
# Streptococcus salivarius = tested on: Streptococcus salivarius
# Method in brief: as §1
SMILES,growth AUC (Coprococcus comes),growth AUC (Escherichia coli ED1a),growth AUC (Escherichia coli IAI1),growth AUC (Eubacterium rectale),growth AUC [1],growth AUC (Lactobacillus gasseri),growth AUC (Lactobacillus paracasei),growth AUC (Odoribacter splanchnicus),growth AUC [2],growth AUC (Parabacteroides merdae),growth AUC (Roseburia intestinalis),growth AUC (Streptococcus salivarius)
CCOP(=O)(NC(C)C)Oc1ccc(SC)c(C)c1 (stereo not drawn),0.974,0.985,0.953,1.04,0.903,0.895,0.965,0.954,0.77,0.966,1.02,0.951
CC(Oc1ccc(Cl)cc1Cl)C(=O)O (stereo not drawn),1.02,0.978,0.966,1.04,0.97,0.927,0.989,0.965,0.857,0.973,0.978,0.981
CS(=O)(=O)c1ccc(C(=O)C2C(=O)CCCC2=O)c(Cl)c1,0.974,1.01,1.03,0.916,1.05,1.09,1.03,1.04,1.04,1.01,1.04,0.994
COC(=O)Nc1nc2ccccc2[nH]1,1.05,1.04,1.01,0.854,1.03,1.14,0.862,0.997,1.03,0.981,1,0.971
CNC(=O)ON=C(CS(C)=O)C(C)(C)C (stereo not drawn),1,1.02,0.998,1.14,1.01,1.06,0.999,1.02,1.03,1.01,0.974,0.989
CCOP(=S)(Oc1cnc(C(C)(C)C)nc1)OC(C)C (stereo not drawn),0.998,1.01,0.985,0.811,1.02,1.11,0.988,1.07,1.03,0.995,1.01,0.994
C/C(=N/Nc1nc(C)cc(C)n1)c1ccccc1C,0.957,1.02,1.04,0.495 (active),1.16,0.994,1.1,0.666,1.07,1.07,0.715 (active),0.999
O=C(OC1CCCCC1)c1ccccc1C(=O)OC1CCCCC1,0.97,1,0.99,0.946,1.01,1.08,1.02,0.991,0.957,1,0.983,1
CO/N=C(/C(=O)OC)c1ccccc1COc1ccccc1C,0.996,0.955,0.993,0.939,1.02,1.01,0.881,0.92,0.944,0.927,0.97,0.97
Cc1[nH]c(=O)n(C(C)(C)C)c(=O)c1Cl,0.999,0.983,0.942,1.01,0.978,0.927,1.06,1.02,0.968,0.995,0.986,1.02
CCC(C)(c1ccc(O)cc1)c1ccc(O)cc1,1.01,1,1.01,0.882,1.04,1,0.989,0.872,0.743,0.968,0.947,0.96
COCC(=O)N(c1c(C)cccc1C)C(C)C(=O)OC (stereo not drawn),1.02,0.989,1.01,1.04,1.09,1.09,0.987,1.04,1.05,1.05,1.01,0.986
Clc1nc(Cl)nc(Nc2ccccc2Cl)n1,1.03,1.01,0.998,0.859,1.02,0.991,1.01,1.08,1.04,0.969,1.04,1.03
CCOP(=S)(OCC)Oc1cc(Cl)c(SC)cc1Cl,1.02,0.999,0.977,0.897,1.03,0.981,0.995,1.12,1.01,0.926,0.994,1.01
OC(c1ccc(Cl)cc1)(c1ccc(Cl)cc1)C(Cl)(Cl)Cl,1.01,0.998,1.03,0.805,0.977,0.162 (active),1.01,0.687 (active),0.0387 (active),0.777 (active),0.891,0.874
O=[N+]([O-])c1cc(C(F)(F)F)c(Cl)c([N+](=O)[O-])c1Nc1ncc(C(F)(F)F)cc1Cl,0.953,0.98,0.986,0.995,0.885,0.807,0.578 (active),1.02,0.905,0.0369 (active),0.989,0.822
COP(=S)(OC)Oc1ccc(S(C)=O)c(C)c1 (stereo not drawn),1.04,0.975,1.04,1.06,1.02,1.02,1.01,0.979,1.03,0.988,1.07,0.988
O=C(Nc1ccc(F)cc1F)c1cccnc1Oc1cccc(C(F)(F)F)c1,0.999,0.968,0.965,1.06,0.939,0.891,1.05,1.06,0.962,0.971,0.933,0.958
CC(C)CC(C)c1sccc1NC(=O)c1cn(C)nc1C(F)(F)F (stereo not drawn),0.984,0.998,0.946,1.01,1.04,0.945,1.02,0.782,0.856,0.977,0.998,0.984
ClC1(Cl)C2(Cl)C3(Cl)C4(Cl)C(Cl)(Cl)C5(Cl)C3(Cl)C1(Cl)C5(Cl)C24Cl (stereo not drawn),0.986,1.03,0.989,0.98,0.997,0.939,0.897,0.982,1.03,0.966,0.958,0.922
COP(=O)(OC)Oc1ccc(S(C)(=O)=O)c(C)c1,0.989,1,0.983,0.795,0.998,1.07,0.971,1.02,1.02,0.995,1.02,1.01
COc1ccc(-c2ccccc2)cc1NNC(=O)OC(C)C,0.957,1.03,1.01,1,0.965,0.967,0.971,0.948,0.892,0.937,1.03,1.02
OC(Cn1cncn1)(c1ccc(F)cc1)c1ccccc1F (stereo not drawn),0.975,1.04,0.98,0.958,1.02,0.962,0.909,0.979,1.01,0.995,0.966,1.01
C=C(C)[C@H]1Cc2c(ccc3c2O[C@@H]2COc4cc(OC)c(OC)cc4[C@@H]2C3=O)O1,0.986,1,1.01,0.973,1.06,0.878,0.954,0.917,0.935,0.94,0.935,1.02
